Data on 40 sequences can be found in the supplement of paper PMC6555819.

The first assay has as its system LXRa homodimer (NR concentration 270 nM). Kind of assay: PBM binding z-score (relative to random genomic background probes); higher = stronger binding; sequences stand for … in GC…GCGATTGACAGCGTAGAATGAAGG
The gist of the method:
(§1)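 On custom Agilent 4×180K arrays, double-stranded probes with 34-nt variable regions carried direct-repeat seeds, single-nucleotide variants, half-site ablations or random human genomic background. Ligand-free nuclear receptor dimers were applied for 1 h, and binding was read with antibodies against each partner (one per run). Binding z-scores come from regression-normalized fluorescence, with the random background probes as reference.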
Consider TGAATGAGGTTAAAGATCTGGGAACGTGGCGTCG, for which the PBM binding z-score is -0.214.
In turn, CTCGCAAGGTCGGTTGAGGTGAGTATACGGATAA came in with a PBM binding z-score of -0.26.
The same measure, in the same setting: with CCACACAGGTGAAAGGTAACTCAGTCTGGTACGC the figure was 0.186; with CCTACTGCGCCAAGGTCATTGATCAGTCAAAGCA, 2.13.
TCTATTAGTTGAAGTGCAACCGACGAGTCCGTTT yielded a PBM binding z-score of 0.178.
On the same count and under the same terms, with AGAACGAGGGCAATGAGTAGATAGCACGGGTGGC the figure was -0.537; with TTGCCAAGGTGAAGGTCGTTGATCCCTCTGTAGA, -0.705; with TCTAGTTGGTCACGGAGGTCACACACGACGGGTA, 2.59.
The sequence ACAGACAGGTTAGTGAAGGTAACTCAGCTGGACG showed a PBM binding z-score of -0.196.
The same measure, in the same setting: with GCGATTGGGGCAAAGCAGGTTACCATAAGGTTGG the figure was -0.253; with ATCTCTAGGTAAGACTCCGTTCAGTGAAGAACGC, 0.698; with CCGACTGGGCCACGAAAGGTCATTGATTCAGTGA, 3.8.
Still for that read-out and setting: with AATACAGGGTCATTGTAGGCCAGAGTACGCACAG the figure was 3.2; with TTACCAAGGTGAGCTGAGGTCGTGGATCCAACTC, -0.734.
TCTATTAGTTGATTAGGGCAACCGCAACAGCGGA had a PBM binding z-score of 0.129.
As for AGTCAAAGTTCATCTAGGTAACCTAAGATATGCT, the PBM binding z-score was 6.02.
Still for that read-out and setting: with TCAGACAGGTGAAGGTAACGCAGGTACGCAGTCG the figure was -0.607; with AGAATGAGGTTATATGTAGATCAGGGAAGAAAGT, 0.495.
Same read-out and setting: with GCTCGGAGGACAAGGTCAGAGATTTGTCCGTAGA the figure was -0.347; with TCTGCTAGGTCAGTTGGTCAGGTAACGAGCTGCC, -0.298; with CCTCGGAGGACTACAGGAGGTCAGAGCTGCCAGA, 2.29.
Still for that read-out and setting: with GGAACGACGGCAAGTTGATAGCAGAGTTTGATGG the figure was -0.627; with ATCTCTAGGTAAAGATAGTTCTGTGAATGCAAAT, -0.054; with CGTCCAGGGTCAGAGAGGTCAGTGAATGCCGAGT, 1.62.
In turn, TCTAGTTGGTCACGGAGGTCACACCCGACGGGTA came in with a PBM binding z-score of 2.4.
Consider TCATATAGGTAAATGCTAAGTGAAAGTCCGATCT, for which the PBM binding z-score was determined as 0.284.
The same measure, in the same setting: as for TCTGCTAGGTCAGCTGGTCAGCTAACGAGCTGCC, the figure is -1.11.
The same measure, in the same setting: as for CTACCAAGGTGAACAAGGGCGTTGATTACTATTC, the figure is -0.543; as for AGTCAAAGTTCAAGACGAGGTAACGTAAAGCACG, 2.72; as for GCTGCTAGGTCAGGTTGATCAGCTAACGGGTACG, -0.478.
Still for that read-out and setting: with CCTTACGGGTCAAGGTTTTAGCACGGGTGGTACG the figure was 0.107.
As for TGAATGAGGTTATGAGATCAGGGAACGTTGCAAA, the PBM binding z-score was -0.558.
In the case of AGAACGAGGGCACGCTGAGTTCATAGCAGAGTAG, the PBM binding z-score is 1.02.
Same read-out and setting: with AGTCAAAGTTCACTAGGTAACCTAAGATTCAGCT the figure was 3.76; with GTACCAAGGTGAATAGGTCGTGGATGAGTAGGCG, -0.132.
The sequence CTCCAAAGGTCGTGCTCAGGTGAGTATACCAAAC gave a PBM binding z-score of 0.227.
Still for that read-out and setting: as for TGATATAGGTAAACAGGTGAAAGTCCGTAAGTTA, the figure is 0.0822.
The same measure, in the same setting: as for TCTATTAGTAGATTAGGGCAACCGAAACAGCGGA, the figure is -0.337.
CGTCCAAGGTCATAGGAGGTCAGTGAGGACAGAT gave a PBM binding z-score of 5.15.
Same read-out and setting: with TCTCGGAGGACACGGAAGGTCAGAGCTCGACATC the figure was 1.19.

A further assay deals with LXRb:RXRa (NR concentration 270 nM, RXRa partner concentration 90 nM). The description is as above. An outline of the steps: as §1
TGAATGAGGTTAAAGATCTGGGAACGTGGCGTCG: the PBM binding z-score turned out to be 1.46.
Same read-out and setting: as for CTCGCAAGGTCGGTTGAGGTGAGTATACGGATAA, the figure is 0.374; as for CCACACAGGTGAAAGGTAACTCAGTCTGGTACGC, 1.15.
On the same count and under the same terms, with CCTACTGCGCCAAGGTCATTGATCAGTCAAAGCA the figure was 3.52; with TCTATTAGTTGAAGTGCAACCGACGAGTCCGTTT, 0.755.
On the same count and under the same terms, as for AGAACGAGGGCAATGAGTAGATAGCACGGGTGGC, the figure is -0.239.
TTGCCAAGGTGAAGGTCGTTGATCCCTCTGTAGA: the PBM binding z-score worked out at 1.45.
The same measure, in the same setting: with TCTAGTTGGTCACGGAGGTCACACACGACGGGTA the figure was 3.33; with ACAGACAGGTTAGTGAAGGTAACTCAGCTGGACG, -0.21.
Take GCGATTGGGGCAAAGCAGGTTACCATAAGGTTGG: the PBM binding z-score stood at 0.678.
Sequence ATCTCTAGGTAAGACTCCGTTCAGTGAAGAACGC registered a PBM binding z-score of 0.0873.
Sequence CCGACTGGGCCACGAAAGGTCATTGATTCAGTGA registered a PBM binding z-score of 4.13.
Regarding AATACAGGGTCATTGTAGGCCAGAGTACGCACAG, the PBM binding z-score is 5.09.
Still for that read-out and setting: with TTACCAAGGTGAGCTGAGGTCGTGGATCCAACTC the figure was 0.827; with TCTATTAGTTGATTAGGGCAACCGCAACAGCGGA, 0.329.
For AGTCAAAGTTCATCTAGGTAACCTAAGATATGCT, the PBM binding z-score stood at 4.02.
Still for that read-out and setting: as for TCAGACAGGTGAAGGTAACGCAGGTACGCAGTCG, the figure is 0.397.
Sequence AGAATGAGGTTATATGTAGATCAGGGAAGAAAGT yielded a PBM binding z-score of 1.82.
On the same count and under the same terms, as for GCTCGGAGGACAAGGTCAGAGATTTGTCCGTAGA, the figure is 1.2; as for TCTGCTAGGTCAGTTGGTCAGGTAACGAGCTGCC, 0.248; as for CCTCGGAGGACTACAGGAGGTCAGAGCTGCCAGA, 1.62.
GGAACGACGGCAAGTTGATAGCAGAGTTTGATGG showed a PBM binding z-score of -0.839.
Still for that read-out and setting: as for ATCTCTAGGTAAAGATAGTTCTGTGAATGCAAAT, the figure is 0.231; as for CGTCCAGGGTCAGAGAGGTCAGTGAATGCCGAGT, 4.15.
Same read-out and setting: as for TCTAGTTGGTCACGGAGGTCACACCCGACGGGTA, the figure is 3.2; as for TCATATAGGTAAATGCTAAGTGAAAGTCCGATCT, 0.773.
The same measure, in the same setting: with TCTGCTAGGTCAGCTGGTCAGCTAACGAGCTGCC the figure was 0.287; with CTACCAAGGTGAACAAGGGCGTTGATTACTATTC, 0.44; with AGTCAAAGTTCAAGACGAGGTAACGTAAAGCACG, 3.19.
Sequence GCTGCTAGGTCAGGTTGATCAGCTAACGGGTACG had a PBM binding z-score of 0.353.
The same measure, in the same setting: as for CCTTACGGGTCAAGGTTTTAGCACGGGTGGTACG, the figure is 2.74; as for TGAATGAGGTTATGAGATCAGGGAACGTTGCAAA, 0.95.
Still for that read-out and setting: with AGAACGAGGGCACGCTGAGTTCATAGCAGAGTAG the figure was 1.45.
The same measure, in the same setting: with AGTCAAAGTTCACTAGGTAACCTAAGATTCAGCT the figure was 3.3; with GTACCAAGGTGAATAGGTCGTGGATGAGTAGGCG, 0.395; with CTCCAAAGGTCGTGCTCAGGTGAGTATACCAAAC, 3.67.
With TGATATAGGTAAACAGGTGAAAGTCCGTAAGTTA, the PBM binding z-score was determined as 0.388.
The same measure, in the same setting: as for TCTATTAGTAGATTAGGGCAACCGAAACAGCGGA, the figure is 0.176; as for CGTCCAAGGTCATAGGAGGTCAGTGAGGACAGAT, 6.18; as for TCTCGGAGGACACGGAAGGTCAGAGCTCGACATC, 1.33.
